Experimental data: PubChem BioAssay (EPA / NIEHS)
Some structures have more than one record in an assay (separate samples or runs), and their calls can disagree. Activity calls are given as the source filed them. Rule for the calls: active = hit-call score of the fitted dose curve at least 0.9, where 1 is the maximum; inactive = score below 0.9.

Columns and labels:
[1] = APR_HepG2_CellLoss_72hr: Apredica 72-hour HepG2 Assay for Cell Loss (AID 2282915); settings: high-content imaging
Procedure, shortened: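 HepG2 cells were exposed for 72 hr to compounds at 0.39–200 uM (ten concentrations, duplicate) in 0.5% v/v final DMSO. Nuclei were stained with Hoechst 33342 after 3.7% formaldehyde fixation, imaged at 20x, and counted; fits bidirectional versus DMSO.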

[2] = APR_HepG2_P-H2AX_72hr: Apredica 72-hour HepG2 Assay for H2AX Phosphorylation (AID 2282916); settings: imaging, actives raise or lower the signal;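 note: phospho-histone H2A.x immunostain intensity per cell marking DNA damage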
Procedure, shortened: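 HepG2 human liver cells were exposed for 72 hr to compounds at 0.39–200 uM (10 concentrations, duplicate per plate) in 0.5% v/v DMSO. Fixed, permeabilized cells were immunolabeled for phospho-histone H2A.x with Hoechst 33342 and imaged by HCS fluorescence; bidirectional fit versus DMSO.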

[3] = APR_HepG2_MitoMembPot_72hr: Apredica 72-hour HepG2 Assay for Mitochondrial Membrane Potential (AID 2282917); settings: imaging, actives raise or lower the signal
Procedure, shortened: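 HepG2 cells exposed 72 h to compounds at 0.39–200 uM (0.5% v/v DMSO, duplicates); MitoTracker Red CMXRos 250 nM loaded 30 min before 3.7% formaldehyde fixation, imaged by HCS fluorescence. Bidirectional fit versus DMSO.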

[4] = APR_HepG2_MitoticArrest_72hr: Apredica 72-hour HepG2 Assay for Mitotic Arrest (AID 2282918); settings: high-content imaging, actives raise or lower the signal
Procedure, shortened: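 HepG2 cells treated 72 h at 0.39–200 uM, 0.5% DMSO final; formaldehyde-fixed, stained with Hoechst 33342 and phospho-histone H3 antibody, imaged by high-content fluorescence; bidirectional fit versus DMSO.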

[5] = APR_HepG2_MicrotubuleCSK_72hr: Apredica 72-hour HepG2 Assay for Microtubule CSK Stabilty (AID 2282919); settings: HepG2 microtubule cytoskeleton, high-content imaging, actives raise or lower the signal
Procedure, shortened: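 HepG2 human liver cells were dosed for 72 h at ten concentrations from 0.39 to 200 uM in duplicate (0.5% v/v DMSO final). Fixed, permeabilized cells were immunostained for alpha-tubulin (Cy5) with a Hoechst counterstain and imaged at 20x.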

[6] = APR_HepG2_P-H2AX_24hr: Apredica 24-hour HepG2 Assay for H2AX Phosphorylation (AID 2282920); settings: high-content imaging, actives raise or lower the signal
Procedure, shortened: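 HepG2 cells dosed 24 h at 0.39–200 uM (10 points, duplicate, 0.5% DMSO final). Formaldehyde-fixed and permeabilized, then immunostained for phospho-H2A.x with Hoechst. Fluorescence quantified by high-content imaging, fitted bidirectionally versus DMSO.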

[7] = APR_HepG2_StressKinase_24hr: Apredica 24-hour HepG2 Assay for Stress Kinase (AID 2282922); settings: HepG2 stress kinase (phospho-c-Jun) imaging, actives raise or lower the signal
Procedure, shortened: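 HepG2 cells exposed 24 hr to compound at 0.39–200 uM (10 concentrations, duplicate), 0.5% v/v DMSO final. Fixed in 3.7% formaldehyde, permeabilized with Triton X-100, immunolabeled for phospho-c-Jun with Hoechst 33342; HCS fluorescence imaging, bidirectional fit versus DMSO.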

[8] = APR_HepG2_p53Act_72hr: Apredica 72-hour HepG2 Assay for p53 Activation (AID 2282923); settings: high-content imaging, actives raise or lower the signal;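 note: average cellular p53 protein immunofluorescence intensity in HepG2 cells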
Procedure, shortened: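 Cells were dosed for 72 hr with compounds at 0.39–200 uM in duplicate (final DMSO 0.5% v/v), then fixed in 3.7% formaldehyde, permeabilized with Triton X-100 and immunostained for p53 (Cy5) with Hoechst 33342 nuclear counterstain.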

[9] = APR_HepG2_MitoMass_72hr: Apredica 72-hour HepG2 Assay for Mitochondrial Mass (AID 2282924); settings: high-content imaging, actives raise or lower the signal;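 note: MitoTracker Red CMXRos stain intensity per cell imaged as mitochondrial mass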
Procedure, shortened: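 HepG2 cells were exposed for 72 hr to compounds at 0.39–200 uM (ten concentrations, duplicate, 0.5% v/v DMSO final). Live cells were stained with 250 nM MitoTracker Red CMXRos for 30 min, then fixed in 3.7% formaldehyde and imaged by HCS fluorescence.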

[10] = APR_HepG2_NuclearSize_72hr: Apredica 72-hour HepG2 Assay for Nuclear Size (AID 2282925); settings: high-content imaging, actives raise or lower the signal
Procedure, shortened: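 HepG2 cells were exposed to compounds at ten concentrations from 0.39 to 200 uM (duplicate, 0.5% DMSO final) for 72 hr. After fixation in 3.7% formaldehyde, nuclei were stained with Hoechst 33342 (2 ug/mL) and imaged at 20x.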

[11] = ATG_CRE_CIS: Attagene CIS-FACTORIAL HepG2 Assay for human cAMP Responsive Element (CRE) binding protein 3 (AID 2282926); settings: HepG2 CRE cis-reporter, Attagene multiplexed mRNA; actives raise or lower the signal
Procedure, shortened: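 HepG2 cells transiently transfected with cis-element-driven multiple reporter transcription units; CRE reporter mRNA measured 24 h after dosing by RT-PCR, 6-FAM labelling, HpaI digestion and capillary electrophoresis. Bidirectional fit versus DMSO baseline.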

[12] = target: CCAAT/enhancer-binding protein beta (Homo sapiens) (UniProt P17676); experiment: ATG_C_EBP_CIS: Attagene CIS-FACTORIAL HepG2 Assay for human CCAAT/Enhancer Binding Protein (C/EBP) beta (AID 2282927); settings: HepG2 Attagene cis-factorial transcription factor reporter; actives raise or lower the signal
Procedure, shortened: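 RT-PCR/capillary electrophoresis fluorescence of reporter mRNA, 24 h post-dose, in HepG2 cells carrying transfected cis-promoter reporter units. Bidirectional curve fitting against DMSO baseline captures gain or loss of signal.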

[13] = ATG_CMV_CIS: Attagene CIS-FACTORIAL HepG2 Assay for human CMV (Internal Marker) (AID 2282928); settings: HepG2 CMV promoter reporter, transcription factor profiling; actives raise or lower the signal;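 note: endpoint acts as a background internal control marker rather than a target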
Procedure, shortened: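 HepG2 cells transiently transfected with multiple cis-regulated reporter units; 24 h compound exposure. Reporter mRNA quantified by RT-PCR, 6-FAM primer-extension labeling, HpaI digestion and capillary electrophoresis; bidirectional fitting against DMSO baseline.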

[14] = ATG_DR4_LXR_CIS: Attagene CIS-FACTORIAL HepG2 Assay for human Liver X Receptor (LXR), DR4 submotif (AID 2282929); settings: HepG2 Attagene DR4 cis-reporter, mRNA transcription; actives raise or lower the signal
Procedure, shortened: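 HepG2 cells were transiently transfected with multiple cis-regulated reporter units and dosed for 24 hours. The DR4 reporter mRNA was quantified by RT-PCR, 6-FAM labelling and capillary electrophoresis. Bidirectional fits used DMSO as baseline.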

[15] = target: Aryl hydrocarbon receptor (Homo sapiens) (UniProt P35869); experiment: ATG_Ahr_CIS: Attagene CIS-FACTORIAL HepG2 Assay for human Aryl Hydrocarbon Receptor (Ahr) (AID 2282930); settings: HepG2 AhR cis-factorial reporter transcription; actives raise or lower the signal
Procedure, shortened: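 HepG2 cells transiently transfected with cis-element-driven multiplexed reporter transcription units; endogenous transcription factor activity measured as reporter mRNA 24 h after dosing. RT-PCR, 6-FAM labelling, HpaI digestion, capillary electrophoresis; bidirectional fitting versus DMSO baseline.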

[16] = ATG_AP_2_CIS: Attagene CIS-FACTORIAL HepG2 Assay for human Activator Protein 2 (AP-2) (AID 2282932); settings: HepG2 AP-2 cis-reporter, Attagene transcription factor profiling; actives raise or lower the signal
Procedure, shortened: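 HepG2 cells were transiently transfected with multiple cis-promoter reporter transcription units and dosed for 24 h. Reporter mRNA was measured by RT-PCR with capillary electrophoresis fluorescence; bidirectional fits relative to DMSO baseline.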

[17] = target: Retinoic acid receptor alpha (Homo sapiens) (UniProt P10276); experiment: ATG_DR5_RAR_CIS: Attagene CIS-FACTORIAL HepG2 Assay for human Retinoic Acid Receptor Alpha (RARE), DR5 submotif (AID 2282934); settings: HepG2 Attagene cis-factorial RARE DR5 reporter, mRNA; actives raise or lower the signal;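 for AC50: reporter responds to endogenous RAR alpha beta and gamma in HepG2 not RARA alone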
Procedure, shortened: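 HepG2 cells transiently transfected with multiplexed reporter units under cis (DR5 RARE) promoters, so endogenous transcription factor activity is measured. After 24 h compound exposure, reporter mRNA is quantified by RT-PCR with fluorescent labelling and capillary electrophoresis; bidirectional fitting versus DMSO.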

[18] = APR_HepG2_StressKinase_72hr: Apredica 72-hour HepG2 Assay for Stress Kinase (AID 2282921); settings: HepG2 stress kinase (phospho-c-Jun) imaging, actives raise or lower the signal
Procedure, shortened: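 Cells were exposed for 72 h to ten concentrations (0.39–200 uM, duplicate) at 0.5% v/v DMSO final, then fixed with 3.7% formaldehyde, permeabilized and immunostained for phospho-c-Jun (Cy3 secondary) with Hoechst nuclear counterstain.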

[19] = ATG_AP_1_CIS: Attagene CIS-FACTORIAL HepG2 Assay for human Activator Protein 1 (AP-1) (AID 2282931); settings: HepG2 Attagene cis-factorial AP-1 reporter mRNA; actives raise or lower the signal
Procedure, shortened: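 HepG2 cells transiently transfected with cis-element-driven reporter transcription units, dosed for 24 hours. Reporter mRNA measured by RT-PCR, 6-FAM labelling, HpaI digestion and capillary electrophoresis. Bidirectional fitting against DMSO baseline.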

[20] = ATG_BRE_CIS: Attagene CIS-FACTORIAL HepG2 Assay for human Bone Morphogenetic Protein (BMP) Response Element (BRE) (AID 2282933); settings: HepG2 BMP response element reporter, Attagene transcription factor profiling; actives raise or lower the signal
Procedure, shortened: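 Gain- or loss-of-signal was derived by bidirectional fitting against DMSO controls. The signal came from reporter mRNA, measured by RT-PCR and capillary electrophoresis, in HepG2 cells transiently carrying multiple reporter units and dosed for 24 h.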

Measured: AC50

Aryl hydrocarbon receptor (Homo sapiens), sequence (P35869 whole entry, looked up): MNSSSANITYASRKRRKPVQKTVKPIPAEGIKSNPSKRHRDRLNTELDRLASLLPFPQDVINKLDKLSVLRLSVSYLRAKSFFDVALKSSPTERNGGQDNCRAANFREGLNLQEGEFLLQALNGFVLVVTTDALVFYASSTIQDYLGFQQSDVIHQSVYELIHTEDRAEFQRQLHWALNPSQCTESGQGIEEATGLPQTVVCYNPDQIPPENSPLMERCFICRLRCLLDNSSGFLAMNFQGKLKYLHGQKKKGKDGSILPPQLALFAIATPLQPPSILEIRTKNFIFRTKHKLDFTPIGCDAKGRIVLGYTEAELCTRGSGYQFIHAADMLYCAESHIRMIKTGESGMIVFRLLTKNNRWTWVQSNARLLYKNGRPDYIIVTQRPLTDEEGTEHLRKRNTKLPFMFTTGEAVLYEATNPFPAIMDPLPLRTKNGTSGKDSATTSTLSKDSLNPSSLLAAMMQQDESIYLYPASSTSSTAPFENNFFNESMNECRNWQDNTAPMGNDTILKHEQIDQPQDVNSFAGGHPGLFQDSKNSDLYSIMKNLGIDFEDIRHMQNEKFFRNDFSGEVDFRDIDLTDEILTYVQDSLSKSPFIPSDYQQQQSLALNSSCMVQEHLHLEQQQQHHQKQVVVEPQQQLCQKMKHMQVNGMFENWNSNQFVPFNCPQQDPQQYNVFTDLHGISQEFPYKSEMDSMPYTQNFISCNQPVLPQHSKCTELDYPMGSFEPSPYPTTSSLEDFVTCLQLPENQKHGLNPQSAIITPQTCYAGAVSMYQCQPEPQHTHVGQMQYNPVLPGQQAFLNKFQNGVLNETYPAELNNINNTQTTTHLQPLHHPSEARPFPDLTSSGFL
Retinoic acid receptor alpha (Homo sapiens), sequence (P10276 whole entry, looked up): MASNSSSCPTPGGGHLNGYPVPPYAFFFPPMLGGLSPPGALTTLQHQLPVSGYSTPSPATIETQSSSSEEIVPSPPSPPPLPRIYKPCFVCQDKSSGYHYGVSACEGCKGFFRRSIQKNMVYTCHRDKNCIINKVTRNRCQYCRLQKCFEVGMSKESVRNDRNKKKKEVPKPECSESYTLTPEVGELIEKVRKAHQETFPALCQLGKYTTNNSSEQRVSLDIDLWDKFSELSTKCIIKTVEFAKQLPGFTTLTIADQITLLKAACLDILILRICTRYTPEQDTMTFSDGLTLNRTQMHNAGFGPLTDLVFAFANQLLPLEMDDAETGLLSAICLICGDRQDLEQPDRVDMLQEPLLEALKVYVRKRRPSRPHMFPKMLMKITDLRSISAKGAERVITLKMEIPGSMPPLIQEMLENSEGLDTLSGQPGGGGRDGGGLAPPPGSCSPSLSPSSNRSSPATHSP
CCAAT/enhancer-binding protein beta (Homo sapiens), sequence (P17676 whole entry, looked up): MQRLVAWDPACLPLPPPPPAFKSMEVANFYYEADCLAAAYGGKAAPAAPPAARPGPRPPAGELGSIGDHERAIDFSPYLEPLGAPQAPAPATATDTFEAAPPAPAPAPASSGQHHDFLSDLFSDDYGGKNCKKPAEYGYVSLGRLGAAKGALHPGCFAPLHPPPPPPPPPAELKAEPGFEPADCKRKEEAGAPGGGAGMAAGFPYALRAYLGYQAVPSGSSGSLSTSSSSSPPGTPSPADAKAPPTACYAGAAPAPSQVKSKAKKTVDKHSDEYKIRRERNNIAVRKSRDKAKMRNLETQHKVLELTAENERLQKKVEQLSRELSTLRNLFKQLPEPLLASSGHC

COC(=O)c1ccc(CNS(C)(=O)=O)cc1S(=O)(=O)NC(=O)Nc1nc(OC)cc(OC)n1
not listed: [18] | [19] | [20]
inactive: all other assays above

CCOC(=O)C(C)Oc1ccc(Oc2cnc3cc(Cl)ccc3n2)cc1 (centres undefined)
active: [1] 80.6 µM | [3] 13.6 µM | [5] 95.1 µM
not listed: [8] | [11] | [18] | [19] | [20]
inactive: all other assays above

C=CCOC(Cn1ccnc1)c1ccc(Cl)cc1Cl (centres undefined)
active: [1] 78.2 µM | [5] 43.1 µM | [12] 12.4 µM | [13] 33 µM | [14] 76.1 µM | [19] 50 µM | [16] 50 µM
not listed: [4] | [11] | [17] | [20]
inactive: all other assays above

O=C(c1ccc(O)cc1O)c1ccc(O)cc1O
active: [9] 4.43 µM | [13] 80.5 µM [middle of 4 runs]
not listed: [19] | [20]
inactive: all other assays above

N#CSCSc1nc2ccccc2s1
active: [1] 10 µM | [3] 25.2 µM | [13] 2.95 µM | [14] 3.05 µM | [16] 9.15 µM | [20] 3.03 µM
inactive: [2] | [4] | [5] | [6] | [18] | [7] | [9] | [10] | [12] | [13] | [14] | [15] | [16] | [20] | [17]

CC(C)(C)[C@@H](O)[C@@H](Cc1ccc(Cl)cc1)n1cncn1
active: [1] 33.4 µM | [11] 13.5 µM | [12] 3.43 µM | [20] 13.7 µM | [17] 32.1 µM
not listed: [15] | [19]
inactive: all other assays above

COCCO
not listed: [18] | [20]
inactive: all other assays above

CCOC(=O)COc1cc(-n2ncc(C(F)(F)F)c(C)c2=O)c(F)cc1Cl
not listed: [4] | [11] | [20]
inactive: all other assays above

Cc1nn(C)c(Oc2ccccc2)c1C=NOCc1ccc(C(=O)OC(C)(C)C)cc1
active: [1] 19.8 µM | [4] 40.3 µM | [5] 21.2 µM | [11] 0.0405 µM | [12] 0.0505 µM | [13] 0.0218 µM | [19] 0.0252 µM | [20] 0.0409 µM | [17] 0.0303 µM
not listed: [18]
inactive: all other assays above

Oc1ccc(C(c2ccc(O)cc2)C(Cl)(Cl)Cl)cc1
active: [1] 33.4 µM
not listed: [4] | [17] | [19] | [20]
inactive: all other assays above

CCCCOC(=O)[C@@H](C)Oc1ccc(Oc2ccc(C(F)(F)F)cn2)cc1
not listed: [11] | [18] | [19] | [20]
inactive: all other assays above

CCN(CC)C(=O)c1cccc(C)c1
not listed: [8] | [18] | [19] | [20]
inactive: all other assays above

CCCN(CCC)c1c([N+](=O)[O-])cc(C(F)(F)F)c(N)c1[N+](=O)[O-]
active: [1] 33 µM | [5] 51.2 µM | [13] 24.5 µM | [14] 6.65 µM | [15] 28.9 µM
not listed: [11] | [19] | [20]
inactive: all other assays above
